# According to the supplement of paper PMC12645437, “Orthogonal IMiD-Degron Pairs Induce Selective Protein Degradation in Cells” (ACS Chemical Biology, 2025):
# Whole data set: some 8,300 sequences, median “log2 fold change of degron read counts, EGFP-low vs EGFP+ sorted cells (limma voom), compound-induced degradation” near -1.1, cut for the highest 2% near 3.2. The list comes from a sample in which the highest values are over-represented; it also holds similar and randomly drawn sequences.
# T1: CRBN, Q96SW2
# T1 chain: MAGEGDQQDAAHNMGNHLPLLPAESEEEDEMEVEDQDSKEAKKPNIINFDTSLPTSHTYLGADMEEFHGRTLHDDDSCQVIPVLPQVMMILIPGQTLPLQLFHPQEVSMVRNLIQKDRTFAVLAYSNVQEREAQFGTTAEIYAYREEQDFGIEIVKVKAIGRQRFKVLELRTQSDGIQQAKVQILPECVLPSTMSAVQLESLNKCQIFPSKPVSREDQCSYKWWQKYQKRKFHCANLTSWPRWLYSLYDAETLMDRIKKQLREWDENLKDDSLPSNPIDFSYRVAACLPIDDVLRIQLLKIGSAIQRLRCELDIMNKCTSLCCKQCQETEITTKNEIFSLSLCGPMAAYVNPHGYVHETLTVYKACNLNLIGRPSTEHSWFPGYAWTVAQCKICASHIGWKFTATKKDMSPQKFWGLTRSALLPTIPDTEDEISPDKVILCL
# B1: 46L_47S_49E_50I_52G_53F_54I_55C_67L_, Q9UKT9 (peptide)
# chain: LSCEICGFICTQKGNLLRHIKL
# B2: 46L_47R_49N_50Q_52G_53F_54D_55C_67L_, Q9UKT9 (peptide)
# chain: LRCNQCGFDCTQKGNLLRHIKL
# B3: 46F_47I_49E_50I_52G_53A_54V_55F_67L_, Q9UKT9 (peptide)
# chain: FICEICGAVFTQKGNLLRHIKL
# B4: 46F_47E_49E_50Q_52G_53A_54I_55F_67L_, Q9UKT9 (peptide)
# chain: FECEQCGAIFTQKGNLLRHIKL
# B5: 46L_47A_49E_50I_52G_53F_54E_55C_67L_, Q9UKT9 (peptide)
# chain: LACEICGFECTQKGNLLRHIKL
# B6: 46F_47I_49E_50I_52G_53R_54M_55F_67L_, Q9UKT9 (peptide)
# chain: FICEICGRMFTQKGNLLRHIKL
# B7: 46F_47C_49P_50I_52G_53A_54T_55F_67L_, Q9UKT9 (peptide)
# chain: FCCPICGATFTQKGNLLRHIKL
# B8: 46F_47K_49P_50I_52G_53A_54T_55F_67L_, Q9UKT9 (peptide)
# chain: FKCPICGATFTQKGNLLRHIKL
# B9: 46F_47I_49P_50I_52G_53A_54T_55F_67L_, Q9UKT9 (peptide)
# chain: FICPICGATFTQKGNLLRHIKL
# B10: 46F_47R_49P_50I_52G_53A_54T_55F_67L_, Q9UKT9 (peptide)
# chain: FRCPICGATFTQKGNLLRHIKL
# B11: 46F_47A_49P_50I_52G_53A_54T_55F_67L_, Q9UKT9 (peptide)
# chain: FACPICGATFTQKGNLLRHIKL
# B12: 46F_47G_49P_50I_52G_53A_54T_55F_67L_, Q9UKT9 (peptide)
# chain: FGCPICGATFTQKGNLLRHIKL
# B13: 46F_47S_49P_50I_52G_53A_54T_55F_67L_, Q9UKT9 (peptide)
# chain: FSCPICGATFTQKGNLLRHIKL
# B14: 46F_47F_49P_50I_52G_53A_54T_55F_67L_, Q9UKT9 (peptide)
# chain: FFCPICGATFTQKGNLLRHIKL
# B15: 46F_47N_49P_50I_52G_53A_54T_55F_67L_, Q9UKT9 (peptide)
# chain: FNCPICGATFTQKGNLLRHIKL
# B16: 46F_47Q_49P_50I_52G_53A_54T_55F_67L_, Q9UKT9 (peptide)
# chain: FQCPICGATFTQKGNLLRHIKL
# B17: 46F_47M_49P_50I_52G_53A_54T_55F_67L_, Q9UKT9 (peptide)
# chain: FMCPICGATFTQKGNLLRHIKL
# B18: 46F_47V_49P_50I_52G_53A_54T_55F_67L_, Q9UKT9 (peptide)
# chain: FVCPICGATFTQKGNLLRHIKL
# Target: T1, CRBN, Q96SW2
# Assay: log2 fold change of degron read counts, EGFP-low vs EGFP+ sorted cells (limma voom), compound-induced degradation; higher = more compound-induced degradation of the degron-EGFP fusion; degrons are variants of IKZF1/3 zinc finger 2; compound dose not given here
# Settings: Jurkat, 18 h
# [1] = compound: compound 19 (5-tert-butyl-thalidomide)
# [2] = compound: compound 22 (5-morpholino-thalidomide)
# [3] = compound: compound 33 (diphenyl IMiD analogue)
# 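Also: pooled lentiviral library of zinc finger degron-EGFP fusions in mCherry-positive Jurkat cells, FACS-sorted after compound exposure, with degron abundance counted by next-generation sequencing.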
Sequence,log2 fold change of degron read counts [1],log2 fold change of degron read counts [2],log2 fold change of degron read counts [3],log2 fold change of degron read counts (compound: thalidomide)
B1,0.617,0.753,0.094,0.23
B2,-2.4,-3.02,-2,-2.27
B3,-0.571,1.25,2.53,2.12
B4,-2.86,-2.97,-1.26,-0.499
B5,0.602,-0.739,-1.36,-0.804
B6,-2.48,-1.85,-0.238,-0.738
B7,1.51,1.82,2.36,2.09
B8,-1.47,-2.7,-2.3,-1.17
B9,-1.06,1.53,1.48,1.86
B10,-0.752,-0.483,1.07,1.12
B11,3.39,1.82,1.17,0.639
B12,3.46,2.4,2.17,1.08
B13,2.78,2.14,2.34,1.5
B14,2.81,3.61,1.65,1.35
B15,1.88,0.692,1.59,0.652
B16,0.717,2.74,2.33,3.56
B17,-1.31,0.0387,2.08,1.34
B18,-0.613,1.74,1.8,2.23
